Data on 30 compounds can be found in ChEMBL document CHEMBL3988442, “University of Dundee, Small-Polar-MMV Screening Library” (2021).

Each structure is given as a SMILES string. In all, about 53,000 compounds went through this assay and about 900 (1.7%) showed an effect of 50% or more. Many of the other results were omitted from the sample, so strong results are more common in it than they were.

The experiment deals with Mycobacterium tuberculosis. In words: Cornell - Phenotypic assay to identify agents that inhibit growth of Mycobacterium tuberculosis. The experiment is classed as functional. Details: scale not given: direction of the effect not stated beside the values. The note with it: 10 mM as filed; unlikely as a test dose.
Turning to `O=C(Cn1ccnc1)N1C[C@@H]2CC[C@H](Oc3ccccc3F)[C@@H]2C1`, the “Percent Effect” value is -34.19%.
For the compound `COCc1nc2cc(NCc3ccc(CO)o3)ccc2o1`, the “Percent Effect” value was 97.16%.
For the compound `CNC(=O)c1cc(C)nc(C2(C)CCCN2c2cc(C)ncn2)n1` (stereo not given), the “Percent Effect” value was -3.041%.
For `CC(=O)N1CCOC(c2ccnc(N(C)C)n2)C1` (stereo not given) the value was 23.94%.
For the compound `COCCN1CC2(CCN(Cc3ccco3)CC2)c2ccccc21`, the “Percent Effect” value was found to be 57.89%.
For the compound `COCCn1cc(NC(=O)NC(C)Cc2c(F)cccc2F)cn1` (stereo not given), the “Percent Effect” value is -32.72%.
In the case of `CS(=O)(=O)NCCCNC(=O)c1cnc(-c2ccsc2)s1`, the “Percent Effect” value is listed as -10.19%.
On to `CN(Cc1cncnc1)[C@@H]1CN(C(=O)C2CC2)[C@@H]2CCCO[C@H]12.O=C(O)C(F)(F)F`, for which the “Percent Effect” value is on record as 10.43%.
Turning to `CCc1ccccc1-n1nnc(C(=O)O)c1-c1ccccn1`, the “Percent Effect” value came out at 8.629%.
As to `CC(C)Nc1cc(-c2c[nH]nc2C2CCN(C(=O)C3CCC3)C2)ccn1` (stereo not given), the “Percent Effect” value is on record as 58.28%.
For `COCCN1C(=O)CC[C@]12CC[C@@H](NC(=O)c1cnccn1)CC2` the value was 8.611%.
For `COc1ccc(CNC(C)c2cnn(C)c2)cc1OC1CCCC1` (stereo not given) the value was 9.224%; for `COc1cccc(OCC(=O)N2CCOc3ccncc32)c1`, -4.09%.
Turning to `Cc1cnn(C2CN(Cc3nnc(Cc4ccccc4)o3)C2)c1`, the “Percent Effect” value is on record as 75.37%.
For `CCn1ccc(-c2cc(C(=O)O)n3ncc(Br)c3n2)n1` the value was 19.03%; for `CC(C)c1nc(C2CCCN2CCc2ccncc2)no1` (stereo not given), -12.21%.
Take `CO[C@@H]1CCN(c2nnc(C)s2)C[C@@H]1Cc1cccc(C)c1.O=C(O)C(F)(F)F`: the “Percent Effect” value was found to be 41.6%.
As to `CCC(=O)N1CCC(c2ncc3c(n2)CCNC3)CC1`, the “Percent Effect” value is on record as -31.27%.
For the compound `Cc1nc(NC(=O)c2c(-n3cnnn3)sc3c2CCCC3)sc1C`, the “Percent Effect” value is on record as 19.43%.
For `Cc1c(CN2CCC(C(=O)O)(n3cccn3)CC2)oc2ccccc12` the value was -1.551%; for `COCc1nc(CNc2cccc(-c3ncon3)c2)cs1`, -0.7134%; for `O=C(CCn1cccn1)N1CC[C@@H](c2ccc3ccccc3c2)[C@H](O)C1`, -1.48%.
Take `O=S(=O)(c1ccccc1Cl)N1CCC2(CC1)OCCS2`: the “Percent Effect” value is on record as 36.27%.
`Cc1nc(CN2CCCC(NCc3sccc3C)C2)no1` (stereo not given): the “Percent Effect” value worked out at -19.65%.
In the case of `Cc1nc(C2CCCN(C(=O)c3cc(Cl)c4c(c3)OCO4)C2)no1` (stereo not given), the “Percent Effect” value was 12.39%.
Regarding `OC1CN(c2nc3c(C(F)(F)F)cccc3s2)C1`, the “Percent Effect” value came out at -37.29%.
Turning to `Cc1ccc(C)n1-c1ccc(C(=O)NCCNc2ncccn2)cc1`, the “Percent Effect” value is reported as 76.43%.
As for `CS(=O)(=O)N1CC(c2nc(N)ncc2-c2ccc(F)cc2)C1`, the “Percent Effect” value is given as 26.29%.
Regarding `Cc1cnn(C2CCCN(C(=O)c3cc(C)sc3C)C2)c1` (stereo not given), the “Percent Effect” value is on record as 1.503%.
Consider `Cc1nonc1CNC(=O)C(C)Oc1ccccc1F` (stereo not given), for which the “Percent Effect” value is listed as 47.11%.
